Test results published in PMC7862700, “An all-to-all approach to the identification of sequence-specific readers for epigenetic DNA modifications on cytosine”.

Columns and labels:
Experiment in all cases: DAPPL (digital affinity profiling via proximity ligation, sequencing); 10 mM Tris-HCl pH 7.5, 50 mM NaCl, 1 mM DTT, 4% glycerol, room temperature, 30 min; GST-TFs on glutathione beads, 16-mer random dsDNA library, 0.1% formaldehyde crosslink after washing; high values mean tight binding
FLI1 = target: T1, FLI1 (Homo sapiens, UniProt Q01543 1-452); settings: protein: recombinant; tags: N-terminal GST; dsDNA, one strand shown
T1 sequence: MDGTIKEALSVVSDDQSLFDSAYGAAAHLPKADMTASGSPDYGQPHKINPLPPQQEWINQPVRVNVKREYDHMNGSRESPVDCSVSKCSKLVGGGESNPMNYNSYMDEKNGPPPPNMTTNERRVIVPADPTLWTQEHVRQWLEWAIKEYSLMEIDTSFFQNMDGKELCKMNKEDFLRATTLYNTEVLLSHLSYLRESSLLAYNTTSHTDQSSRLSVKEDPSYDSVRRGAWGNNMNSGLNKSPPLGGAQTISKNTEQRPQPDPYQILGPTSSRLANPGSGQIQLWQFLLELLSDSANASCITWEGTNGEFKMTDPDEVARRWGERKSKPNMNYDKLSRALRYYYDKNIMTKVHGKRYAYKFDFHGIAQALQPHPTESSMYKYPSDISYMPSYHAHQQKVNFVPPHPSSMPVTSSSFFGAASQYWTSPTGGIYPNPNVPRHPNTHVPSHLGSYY
Method in brief: (§1)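 Sequencing on an Illumina NextSeq500 followed washing, crosslinking with 0.1% formaldehyde, proximity ligation (BsaI/T4 ligase, 1 h, 37 °C) and PCR amplification of pools that had been incubated for 30 min at room temperature with 200 nmole of a random double-stranded 16-mer DNA library in Tris/NaCl/DTT/glycerol buffer. Each pool held DNA-barcoded human transcription factors, expressed in yeast as GST fusions and captured on glutathione beads, plus a tag-only sample. Binding signal is a hexamer's read frequency for a factor divided by its frequency in the tag-only sample.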

ELK1 = target: T2, ELK1 (Homo sapiens, UniProt P19419 1-428); settings: protein: recombinant; tags: N-terminal GST; dsDNA, one strand shown
T2 sequence: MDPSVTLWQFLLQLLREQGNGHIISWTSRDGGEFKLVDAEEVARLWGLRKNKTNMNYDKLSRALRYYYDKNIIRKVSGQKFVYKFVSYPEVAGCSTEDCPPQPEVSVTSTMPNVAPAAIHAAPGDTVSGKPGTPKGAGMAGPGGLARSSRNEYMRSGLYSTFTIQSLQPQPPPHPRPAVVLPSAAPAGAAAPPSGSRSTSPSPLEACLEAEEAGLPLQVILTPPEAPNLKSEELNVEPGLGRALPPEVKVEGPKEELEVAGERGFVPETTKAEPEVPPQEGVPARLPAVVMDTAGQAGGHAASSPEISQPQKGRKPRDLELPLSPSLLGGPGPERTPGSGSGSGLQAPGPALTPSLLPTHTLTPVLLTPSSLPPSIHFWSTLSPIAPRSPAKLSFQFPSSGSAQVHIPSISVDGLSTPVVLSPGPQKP
Method in brief: as §1

GABPA = target: T3, GABPA (Homo sapiens, UniProt Q06546 1-454); settings: protein: recombinant; tags: N-terminal GST; dsDNA, one strand shown
T3 sequence: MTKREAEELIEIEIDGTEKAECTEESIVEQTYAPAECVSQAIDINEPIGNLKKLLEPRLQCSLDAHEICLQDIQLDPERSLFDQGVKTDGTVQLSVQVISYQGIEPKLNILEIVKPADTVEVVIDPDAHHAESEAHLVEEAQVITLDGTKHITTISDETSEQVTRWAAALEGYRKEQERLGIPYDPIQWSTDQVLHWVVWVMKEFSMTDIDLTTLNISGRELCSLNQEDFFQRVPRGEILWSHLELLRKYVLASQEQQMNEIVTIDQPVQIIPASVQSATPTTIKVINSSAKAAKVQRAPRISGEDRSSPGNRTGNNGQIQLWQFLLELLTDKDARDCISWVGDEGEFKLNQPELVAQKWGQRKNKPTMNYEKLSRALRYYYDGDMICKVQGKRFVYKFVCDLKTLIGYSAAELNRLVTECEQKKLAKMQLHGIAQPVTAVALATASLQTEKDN
Method in brief: as §1

ERG = target: T4, ERG (Homo sapiens, UniProt P11308 1-479); settings: protein: recombinant; tags: N-terminal GST; dsDNA, one strand shown
T4 sequence: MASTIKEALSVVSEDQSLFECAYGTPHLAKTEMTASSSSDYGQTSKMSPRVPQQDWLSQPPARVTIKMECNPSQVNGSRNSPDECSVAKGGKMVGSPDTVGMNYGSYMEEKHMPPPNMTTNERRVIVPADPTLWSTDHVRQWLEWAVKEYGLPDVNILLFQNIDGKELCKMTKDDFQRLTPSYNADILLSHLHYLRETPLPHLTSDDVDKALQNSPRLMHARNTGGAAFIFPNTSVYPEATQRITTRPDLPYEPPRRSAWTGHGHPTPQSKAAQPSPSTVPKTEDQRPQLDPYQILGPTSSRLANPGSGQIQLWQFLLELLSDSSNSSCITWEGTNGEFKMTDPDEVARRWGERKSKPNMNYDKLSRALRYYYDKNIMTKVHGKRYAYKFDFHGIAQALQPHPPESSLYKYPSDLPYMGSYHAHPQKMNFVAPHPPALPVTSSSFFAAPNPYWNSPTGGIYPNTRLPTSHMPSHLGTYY
Method in brief: as §1

ELF1 = ELF1 (Homo sapiens, UniProt P32519 1-619); settings: protein: recombinant; tags: N-terminal GST; dsDNA, one strand shown
Chain of ELF1 (P32519 whole entry): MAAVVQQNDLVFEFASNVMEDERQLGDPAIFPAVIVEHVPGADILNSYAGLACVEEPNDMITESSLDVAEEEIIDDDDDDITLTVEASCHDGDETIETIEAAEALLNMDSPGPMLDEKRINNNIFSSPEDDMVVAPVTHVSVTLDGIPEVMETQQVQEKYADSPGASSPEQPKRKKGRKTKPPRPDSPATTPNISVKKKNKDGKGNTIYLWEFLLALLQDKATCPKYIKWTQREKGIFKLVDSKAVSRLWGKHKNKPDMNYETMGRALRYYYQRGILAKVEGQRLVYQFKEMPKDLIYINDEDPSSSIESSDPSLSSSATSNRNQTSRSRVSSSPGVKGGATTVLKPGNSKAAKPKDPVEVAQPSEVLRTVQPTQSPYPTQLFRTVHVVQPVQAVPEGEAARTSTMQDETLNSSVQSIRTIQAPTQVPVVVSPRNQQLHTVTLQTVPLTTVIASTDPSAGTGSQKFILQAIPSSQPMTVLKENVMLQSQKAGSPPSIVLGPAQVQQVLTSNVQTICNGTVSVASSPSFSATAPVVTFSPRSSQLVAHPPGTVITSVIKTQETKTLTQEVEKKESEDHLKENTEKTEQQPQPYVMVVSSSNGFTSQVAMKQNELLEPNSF
Method in brief: as §1

EHF = target: T5, EHF (Homo sapiens, UniProt Q9NZC4 1-300); settings: protein: recombinant; tags: N-terminal GST; dsDNA, one strand shown
T5 sequence: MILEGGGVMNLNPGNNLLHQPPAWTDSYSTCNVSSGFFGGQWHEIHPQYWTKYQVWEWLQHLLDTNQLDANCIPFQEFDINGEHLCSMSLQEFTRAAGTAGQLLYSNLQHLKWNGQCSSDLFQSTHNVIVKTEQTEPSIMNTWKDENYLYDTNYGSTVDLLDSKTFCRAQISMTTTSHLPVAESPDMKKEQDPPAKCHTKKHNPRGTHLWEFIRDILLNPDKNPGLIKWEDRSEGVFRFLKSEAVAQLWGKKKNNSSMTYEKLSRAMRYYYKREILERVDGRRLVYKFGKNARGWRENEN
Method in brief: as §1

SPI1 = SPI1 (Homo sapiens, UniProt P17947 1-270); settings: protein: recombinant; tags: N-terminal GST; dsDNA, one strand shown
Method in brief: as §1

SPIB = SPIB (Homo sapiens, UniProt Q01892 1-262); settings: protein: recombinant; tags: N-terminal GST; dsDNA, one strand shown
Chain of SPIB (Q01892 whole entry): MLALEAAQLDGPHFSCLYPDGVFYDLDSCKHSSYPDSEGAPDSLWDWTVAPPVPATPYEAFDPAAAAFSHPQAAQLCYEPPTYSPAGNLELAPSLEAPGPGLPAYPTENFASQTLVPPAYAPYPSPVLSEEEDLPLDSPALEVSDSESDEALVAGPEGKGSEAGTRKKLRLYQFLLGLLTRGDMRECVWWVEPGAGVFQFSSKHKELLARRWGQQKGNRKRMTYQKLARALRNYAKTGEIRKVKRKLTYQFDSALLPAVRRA
Method in brief: as §1

ELK3 = target: T6, ELK3 (Homo sapiens, UniProt P41970 1-407); settings: protein: recombinant; tags: N-terminal GST; dsDNA, one strand shown
T6 sequence: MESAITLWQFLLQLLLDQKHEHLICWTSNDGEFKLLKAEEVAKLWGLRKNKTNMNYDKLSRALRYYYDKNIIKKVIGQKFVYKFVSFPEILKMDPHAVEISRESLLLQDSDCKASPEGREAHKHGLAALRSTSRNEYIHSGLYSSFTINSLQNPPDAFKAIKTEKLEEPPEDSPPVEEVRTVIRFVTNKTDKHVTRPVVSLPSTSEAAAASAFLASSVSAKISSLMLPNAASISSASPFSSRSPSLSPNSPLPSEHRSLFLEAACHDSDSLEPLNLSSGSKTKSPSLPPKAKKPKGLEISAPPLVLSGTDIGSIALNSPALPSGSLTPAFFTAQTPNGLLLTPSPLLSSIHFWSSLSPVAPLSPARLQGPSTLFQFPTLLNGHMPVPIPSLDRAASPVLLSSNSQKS
Method in brief: as §1

FEV = target: T7, FEV (Homo sapiens, UniProt Q99581 1-238); settings: protein: recombinant; tags: N-terminal GST; dsDNA, one strand shown
T7 sequence: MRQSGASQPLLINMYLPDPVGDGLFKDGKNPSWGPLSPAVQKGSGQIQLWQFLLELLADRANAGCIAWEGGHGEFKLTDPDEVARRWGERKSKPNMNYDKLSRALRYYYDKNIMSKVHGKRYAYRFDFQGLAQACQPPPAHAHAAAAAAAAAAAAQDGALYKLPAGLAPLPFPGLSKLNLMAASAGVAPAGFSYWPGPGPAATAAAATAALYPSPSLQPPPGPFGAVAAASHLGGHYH
Method in brief: as §1

ETV5 = ETV5 (Homo sapiens, UniProt P41161 1-510); settings: protein: recombinant; tags: N-terminal GST; dsDNA, one strand shown
Chain of ETV5 (P41161 whole entry): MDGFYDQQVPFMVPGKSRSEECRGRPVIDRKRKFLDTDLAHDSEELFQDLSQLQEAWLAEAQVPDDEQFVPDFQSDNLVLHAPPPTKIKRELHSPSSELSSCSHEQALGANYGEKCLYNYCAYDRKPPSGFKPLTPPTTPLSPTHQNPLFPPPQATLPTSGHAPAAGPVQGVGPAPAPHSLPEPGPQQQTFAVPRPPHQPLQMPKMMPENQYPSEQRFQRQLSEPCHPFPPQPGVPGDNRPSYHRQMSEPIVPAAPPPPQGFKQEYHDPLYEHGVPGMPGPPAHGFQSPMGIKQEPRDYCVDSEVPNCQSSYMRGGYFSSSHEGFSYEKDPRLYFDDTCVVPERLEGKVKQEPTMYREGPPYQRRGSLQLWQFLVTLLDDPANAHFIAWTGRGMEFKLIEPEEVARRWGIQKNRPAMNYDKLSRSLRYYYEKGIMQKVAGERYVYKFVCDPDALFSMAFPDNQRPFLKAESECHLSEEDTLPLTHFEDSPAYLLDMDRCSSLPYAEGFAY
Method in brief: as §1

HSF1 = HSF1 (Homo sapiens, UniProt Q00613 1-529); settings: protein: recombinant; tags: N-terminal GST; chain copies: 3; dsDNA, one strand shown
Chain of HSF1 (Q00613 whole entry): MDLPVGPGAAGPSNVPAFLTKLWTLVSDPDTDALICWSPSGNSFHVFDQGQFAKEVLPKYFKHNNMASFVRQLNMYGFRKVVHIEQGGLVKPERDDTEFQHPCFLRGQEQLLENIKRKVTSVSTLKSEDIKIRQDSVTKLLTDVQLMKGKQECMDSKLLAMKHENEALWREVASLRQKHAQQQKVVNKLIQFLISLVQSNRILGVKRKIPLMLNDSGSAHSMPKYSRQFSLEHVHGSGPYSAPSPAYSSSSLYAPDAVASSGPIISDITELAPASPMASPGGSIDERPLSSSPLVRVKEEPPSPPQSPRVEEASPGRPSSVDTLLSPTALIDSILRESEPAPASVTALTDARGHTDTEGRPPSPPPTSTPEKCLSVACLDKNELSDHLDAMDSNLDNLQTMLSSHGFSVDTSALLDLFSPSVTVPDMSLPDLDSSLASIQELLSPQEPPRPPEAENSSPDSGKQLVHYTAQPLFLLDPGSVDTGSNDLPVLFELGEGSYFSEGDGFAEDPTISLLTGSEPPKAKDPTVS
Method in brief: as §1

SPIC = target: T8, SPIC (Homo sapiens, UniProt Q8N5J4 1-248); settings: protein: recombinant; tags: N-terminal GST; dsDNA, one strand shown
T8 sequence: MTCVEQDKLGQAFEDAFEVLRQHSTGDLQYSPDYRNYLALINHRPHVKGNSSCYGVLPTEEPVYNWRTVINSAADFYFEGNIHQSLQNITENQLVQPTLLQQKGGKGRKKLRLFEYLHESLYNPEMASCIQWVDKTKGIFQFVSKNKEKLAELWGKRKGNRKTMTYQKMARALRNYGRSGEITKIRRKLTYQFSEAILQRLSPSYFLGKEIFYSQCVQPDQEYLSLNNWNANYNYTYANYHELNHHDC
Method in brief: as §1

ELF4 = ELF4 (Homo sapiens, UniProt Q99607 1-663); settings: protein: recombinant; tags: N-terminal GST; dsDNA, one strand shown
Chain of ELF4 (Q99607 whole entry): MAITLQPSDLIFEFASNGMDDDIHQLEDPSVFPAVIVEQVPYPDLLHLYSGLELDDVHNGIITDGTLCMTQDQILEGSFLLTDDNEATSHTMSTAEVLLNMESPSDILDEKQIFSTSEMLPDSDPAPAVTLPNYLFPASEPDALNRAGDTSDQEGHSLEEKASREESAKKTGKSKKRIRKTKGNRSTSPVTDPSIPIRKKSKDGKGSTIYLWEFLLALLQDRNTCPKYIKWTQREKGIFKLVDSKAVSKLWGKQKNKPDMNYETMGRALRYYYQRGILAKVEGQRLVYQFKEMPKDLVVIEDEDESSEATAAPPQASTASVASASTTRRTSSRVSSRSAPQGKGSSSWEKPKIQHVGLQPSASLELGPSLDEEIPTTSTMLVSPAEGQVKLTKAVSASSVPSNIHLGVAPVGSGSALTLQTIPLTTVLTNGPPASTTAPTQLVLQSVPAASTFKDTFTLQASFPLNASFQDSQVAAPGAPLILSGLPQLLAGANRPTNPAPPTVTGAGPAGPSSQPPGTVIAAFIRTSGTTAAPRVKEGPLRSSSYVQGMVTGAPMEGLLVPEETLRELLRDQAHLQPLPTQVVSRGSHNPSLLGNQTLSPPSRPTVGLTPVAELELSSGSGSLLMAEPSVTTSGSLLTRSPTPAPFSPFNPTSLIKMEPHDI
Method in brief: as §1

ELK4 = target: T9, ELK4 (Homo sapiens, UniProt P28324-2 1-405); settings: protein: recombinant; tags: N-terminal GST; dsDNA, one strand shown
T9 sequence: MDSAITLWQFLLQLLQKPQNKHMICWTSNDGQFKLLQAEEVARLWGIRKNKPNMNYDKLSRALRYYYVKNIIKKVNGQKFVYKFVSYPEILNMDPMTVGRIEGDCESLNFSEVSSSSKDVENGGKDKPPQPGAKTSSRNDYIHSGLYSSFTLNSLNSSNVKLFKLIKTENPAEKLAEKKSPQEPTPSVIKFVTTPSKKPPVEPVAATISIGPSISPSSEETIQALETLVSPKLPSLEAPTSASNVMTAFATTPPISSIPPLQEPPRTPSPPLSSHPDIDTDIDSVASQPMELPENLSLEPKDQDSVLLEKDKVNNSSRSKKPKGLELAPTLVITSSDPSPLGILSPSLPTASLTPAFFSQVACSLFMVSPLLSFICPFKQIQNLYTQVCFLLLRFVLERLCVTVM
Method in brief: as §1

ETV2 = target: T10, ETV2 (Homo sapiens, UniProt O00321 1-342); settings: protein: recombinant; tags: N-terminal GST; dsDNA, one strand shown
T10 sequence: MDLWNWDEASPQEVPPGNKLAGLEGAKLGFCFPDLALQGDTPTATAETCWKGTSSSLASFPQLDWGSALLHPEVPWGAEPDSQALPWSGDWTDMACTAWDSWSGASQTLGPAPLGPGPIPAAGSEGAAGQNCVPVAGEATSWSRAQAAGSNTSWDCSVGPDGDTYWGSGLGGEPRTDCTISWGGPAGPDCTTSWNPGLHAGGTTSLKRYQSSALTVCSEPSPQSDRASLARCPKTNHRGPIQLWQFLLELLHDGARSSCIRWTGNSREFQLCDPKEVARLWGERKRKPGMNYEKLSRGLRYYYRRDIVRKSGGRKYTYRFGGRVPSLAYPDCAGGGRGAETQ
Method in brief: as §1

ELF3 = target: T11, ELF3 (Homo sapiens, UniProt P78545 1-371); settings: protein: recombinant; tags: N-terminal GST; dsDNA, one strand shown
T11 sequence: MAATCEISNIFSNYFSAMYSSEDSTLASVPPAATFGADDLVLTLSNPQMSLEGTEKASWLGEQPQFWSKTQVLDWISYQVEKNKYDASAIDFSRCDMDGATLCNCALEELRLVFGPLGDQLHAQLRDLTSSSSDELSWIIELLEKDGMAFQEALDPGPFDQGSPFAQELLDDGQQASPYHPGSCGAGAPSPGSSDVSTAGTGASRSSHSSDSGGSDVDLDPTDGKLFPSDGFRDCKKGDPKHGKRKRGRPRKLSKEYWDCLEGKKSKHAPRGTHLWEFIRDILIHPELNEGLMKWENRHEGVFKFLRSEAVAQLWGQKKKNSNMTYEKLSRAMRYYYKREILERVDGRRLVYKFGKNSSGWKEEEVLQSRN
Method in brief: as §1

CRX = CRX (Homo sapiens, UniProt O43186 1-299); settings: protein: recombinant; tags: N-terminal GST; dsDNA, one strand shown
Chain of CRX (O43186 whole entry): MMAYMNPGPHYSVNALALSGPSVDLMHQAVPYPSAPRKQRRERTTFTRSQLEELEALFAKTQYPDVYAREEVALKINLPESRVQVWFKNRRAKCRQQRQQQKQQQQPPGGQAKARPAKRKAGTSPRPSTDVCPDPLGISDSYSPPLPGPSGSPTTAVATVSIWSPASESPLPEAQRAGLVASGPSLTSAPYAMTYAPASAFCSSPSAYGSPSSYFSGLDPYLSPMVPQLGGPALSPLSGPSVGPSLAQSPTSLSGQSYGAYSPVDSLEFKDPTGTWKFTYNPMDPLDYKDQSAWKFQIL
Method in brief: as §1

ETV1 = ETV1 (Homo sapiens, UniProt P50549 1-477); settings: protein: recombinant; tags: N-terminal GST; dsDNA, one strand shown
Chain of ETV1 (P50549 whole entry): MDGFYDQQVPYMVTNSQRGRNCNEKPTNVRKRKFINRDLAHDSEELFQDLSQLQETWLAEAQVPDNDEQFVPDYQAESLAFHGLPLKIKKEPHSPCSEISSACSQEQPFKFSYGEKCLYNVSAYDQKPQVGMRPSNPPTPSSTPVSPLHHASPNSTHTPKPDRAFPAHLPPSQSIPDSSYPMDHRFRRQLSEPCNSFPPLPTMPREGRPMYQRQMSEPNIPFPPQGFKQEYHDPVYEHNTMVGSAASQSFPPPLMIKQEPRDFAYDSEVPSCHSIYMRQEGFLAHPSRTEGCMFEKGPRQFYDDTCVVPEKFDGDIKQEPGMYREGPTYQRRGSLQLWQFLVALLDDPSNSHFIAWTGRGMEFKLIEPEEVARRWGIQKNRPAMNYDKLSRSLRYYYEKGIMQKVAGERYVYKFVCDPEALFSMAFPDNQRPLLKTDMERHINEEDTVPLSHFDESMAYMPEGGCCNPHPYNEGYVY
Method in brief: as §1

AATAAA
binding signal (FLI1): 1.2 fold enrichment (6-mer frequency, TF over GST control) | binding signal (ELK1): 1.2 fold enrichment (6-mer frequency, TF over GST control) | binding signal (GABPA): 1.27 fold enrichment (6-mer frequency, TF over GST control) | binding signal (ERG): 1.21 fold enrichment (6-mer frequency, TF over GST control) | binding signal (ELF1): 1.27 fold enrichment (6-mer frequency, TF over GST control) | binding signal (EHF): 1.25 fold enrichment (6-mer frequency, TF over GST control) | binding signal (SPI1): 1.32 fold enrichment (6-mer frequency, TF over GST control) | binding signal (SPIB): 1.26 fold enrichment (6-mer frequency, TF over GST control) | binding signal (ELK3): 1.27 fold enrichment (6-mer frequency, TF over GST control) | binding signal (FEV): 1.22 fold enrichment (6-mer frequency, TF over GST control) | binding signal (ETV5): 1.31 fold enrichment (6-mer frequency, TF over GST control) | binding signal (HSF1): 1.42 fold enrichment (6-mer frequency, TF over GST control) | binding signal (SPIC): 1.26 fold enrichment (6-mer frequency, TF over GST control) | binding signal (ELF4): 1.29 fold enrichment (6-mer frequency, TF over GST control) | binding signal (ELK4): 1.28 fold enrichment (6-mer frequency, TF over GST control) | binding signal (ETV2): 1.21 fold enrichment (6-mer frequency, TF over GST control) | binding signal (ELF3): 1.31 fold enrichment (6-mer frequency, TF over GST control) | binding signal (CRX): 1.57 fold enrichment (6-mer frequency, TF over GST control) | binding signal (ETV1): 1.23 fold enrichment (6-mer frequency, TF over GST control)
